PubChem BioAssay (EPA / NIEHS)
Results filed as inconclusive are left out. Calls of active or inactive are those of the source. How the source made its calls: active means hit-call score of the fitted dose curve at least 0.9, where 1 is the maximum; inconclusive means response in the unintended direction; inactive means score below 0.9.

biological target: Bile acid receptor (Homo sapiens) (UniProt Q96RI1); assay: ATG_FXR_TRANS: Attagene TRANS-FACTORIAL HepG2 Assay for Farnesoid X Receptor (FXR) (AID 2282979); conditions: HepG2 Attagene TRANS FXR-GAL4 reporter transcription;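 further: hits raise reporter mRNA above DMSO so AC50 marks FXR activation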
How it was run: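 Reporter transcripts from transfected HepG2 cells were measured 24 h after dosing, using RT-PCR with capillary electrophoresis of 6-FAM-labelled fragments. The read-out reflects activity of exogenous FXR-Gal4 chimera on GAL4-UAS units, with induction relative to DMSO.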

Sequence of Bile acid receptor (Homo sapiens) (Q96RI1 whole entry, looked up, the tested form may be a part): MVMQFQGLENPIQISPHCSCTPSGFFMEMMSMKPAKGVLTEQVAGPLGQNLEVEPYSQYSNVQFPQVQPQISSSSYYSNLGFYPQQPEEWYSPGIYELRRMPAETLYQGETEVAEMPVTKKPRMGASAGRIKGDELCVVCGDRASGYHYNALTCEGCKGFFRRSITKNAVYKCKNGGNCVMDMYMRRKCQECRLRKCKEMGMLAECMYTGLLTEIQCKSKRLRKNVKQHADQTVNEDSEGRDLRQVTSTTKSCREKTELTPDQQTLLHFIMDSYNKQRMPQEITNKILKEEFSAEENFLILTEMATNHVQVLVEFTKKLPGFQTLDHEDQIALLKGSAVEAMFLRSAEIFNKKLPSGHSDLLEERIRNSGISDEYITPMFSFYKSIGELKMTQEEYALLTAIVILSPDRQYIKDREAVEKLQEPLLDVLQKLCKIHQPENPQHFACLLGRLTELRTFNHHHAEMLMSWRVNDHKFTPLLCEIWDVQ

Question: How did the outcome turn out when `COc1cc2ncnc(Nc3cccc(Cl)c3)c2cc1OC` was run?
Answer: inactive

Question: Which outcome does the source give for `CC(=O)[C@H]1CC[C@H]2[C@@H]3CC=C4C[C@@H](O)CC[C@]4(C)[C@H]3CC[C@]12C` here?
Answer: inactive

Question: Which outcome does the source give for `C#C[C@]1(O)CC[C@H]2[C@@H]3CCC4=Cc5oncc5C[C@]4(C)[C@H]3CC[C@@]21C` here?
Answer: inactive

Question: Which outcome does the source give for `CC(C)(C#N)c1cc(Cn2cncn2)cc(C(C)(C)C#N)c1` here?
Answer: inactive

Question: For `CCCC/C=C\CCCCCCCCCC=O`, which outcome is on record?
Answer: inactive

Question: Which outcome does the source give for `C=CC(=O)OCCn1c(=O)n(CCOC(=O)C=C)c(=O)n(CCOC(=O)C=C)c1=O` here?
Answer: inactive

Question: Which outcome does the source give for `Nc1cc([N+](=O)[O-])ccc1Cl` here?
Answer: inactive

Question: How did the outcome turn out when `CC(C#N)(CCC(=O)O)N=NC(C)(C#N)CCC(=O)O` (stereo not drawn) was run?
Answer: inactive

biological target: Oxysterols receptor LXR-alpha (Homo sapiens) (UniProt Q13133); assay: ATG_LXRa_TRANS: Attagene TRANS-FACTORIAL HepG2 Assay for human Liver X Receptor alpha (LXRa) (AID 2282980); conditions: HepG2 Attagene TRANS reporter, LXRa transactivation
How it was run: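 Chemical-induced reporter mRNA measured by RT-PCR with fluorescent labelling and capillary electrophoresis after 24 h dosing of transiently transfected HepG2 cells expressing exogenous NR-Gal4 chimeras; increases scored against DMSO baseline.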

Sequence of Oxysterols receptor LXR-alpha (Homo sapiens) (Q13133 whole entry, looked up, the tested form may be a part): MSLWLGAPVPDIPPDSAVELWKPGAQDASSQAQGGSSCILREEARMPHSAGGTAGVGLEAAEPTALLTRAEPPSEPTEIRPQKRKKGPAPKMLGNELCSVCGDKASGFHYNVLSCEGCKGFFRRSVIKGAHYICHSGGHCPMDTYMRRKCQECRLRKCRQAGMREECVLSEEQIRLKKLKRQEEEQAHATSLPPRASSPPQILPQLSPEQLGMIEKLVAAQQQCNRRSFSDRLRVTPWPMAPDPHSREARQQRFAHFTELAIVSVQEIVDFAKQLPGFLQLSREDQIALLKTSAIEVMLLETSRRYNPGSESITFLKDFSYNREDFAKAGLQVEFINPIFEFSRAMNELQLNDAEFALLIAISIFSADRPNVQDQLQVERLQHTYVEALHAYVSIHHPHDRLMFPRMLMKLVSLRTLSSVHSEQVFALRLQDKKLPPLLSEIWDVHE

Question: How did the outcome turn out when `COc1cc2ncnc(Nc3cccc(Cl)c3)c2cc1OC` was run?
Answer: inactive

Question: With `O=Cc1ccc(Cl)c([N+](=O)[O-])c1` as the compound, how does the outcome read?
Answer: inactive

Question: How did the outcome turn out when `OC[C@H]1O[C@H](O[C@]2(CCl)O[C@H](CCl)[C@@H](O)[C@@H]2O)[C@H](O)[C@@H](O)[C@H]1Cl` was run?
Answer: inactive

Question: For `CCCCCC=CCC(=O)OC`, which outcome is on record?
Answer: inactive

Question: With `C#C[C@]1(O)CC[C@H]2[C@@H]3CCC4=Cc5oncc5C[C@]4(C)[C@H]3CC[C@@]21C` as the compound, how does the AC50 read?
Answer: 26.4 µM (active)

Question: `CN1[C@@H]2CC(OC(=O)[C@H](CO)c3ccccc3)C[C@H]1[C@@H]1O[C@@H]12` (stereo partly drawn) was tested. Which outcome did it give?
Answer: inactive

Question: How did the outcome turn out when `CC(=O)/C=C/C1=C(C)CCCC1(C)C` was run?
Answer: inactive

Question: For `CCCCCCCCC=O`, which outcome is on record?
Answer: inactive

Question: For `O=C(O)c1ccc(C(=O)O)cc1`, which outcome is on record?
Answer: inactive

Question: How did the outcome turn out when `CC(C)(C#N)c1cc(Cn2cncn2)cc(C(C)(C)C#N)c1` was run?
Answer: inactive

Question: How did the outcome turn out when `CCN(CC)c1ccc(C(=C2C=CC(=[N+](CC)CC)C=C2)c2ccc(S(=O)(=O)O)cc2S(=O)(=O)[O-])cc1` was run?
Answer: inactive

Question: For `Clc1ccc(Cl)c(Cl)c1Cl`, which outcome is on record?
Answer: inactive

Question: Which outcome does the source give for `OCCOCCOCCOCCO` here?
Answer: inactive

Question: With `CCCOCC(C)O` (stereo not drawn) as the compound, how does the outcome read?
Answer: inactive

Question: `O=CCCc1ccccc1` was tested. Which outcome did it give?
Answer: inactive

Question: With `CC(C)OP(=O)(CP(=O)(OC(C)C)OC(C)C)OC(C)C` as the compound, how does the outcome read?
Answer: inactive

Question: For `CCCCCCCCCC=O`, which outcome is on record?
Answer: inactive

Question: For `CC(C#N)(CCC(=O)O)N=NC(C)(C#N)CCC(=O)O` (stereo not drawn), which outcome is on record?
Answer: inactive

Question: With `CC(C)C(C)(C)C(C)(C)C(C)(C)S` as the compound, how does the outcome read?
Answer: inactive

Question: For `C[C@]12CC[C@H]3[C@@H](CCC4=CC(=O)CC[C@@]43C)[C@@H]1CC[C@@H]2C(=O)CO`, which outcome is on record?
Answer: inactive

biological target: Oxysterols receptor LXR-beta (Homo sapiens) (UniProt P55055); assay: ATG_LXRb_TRANS: Attagene TRANS-FACTORIAL HepG2 Assay for human Liver X Receptor beta (LXRb) (AID 2282981); conditions: HepG2 Attagene TRANS GAL4-LXRb reporter, mRNA
How it was run: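 Readout: fluorescent reporter mRNA fragments resolved by capillary electrophoresis after RT-PCR. System: transiently transfected human HepG2, exogenous LXRb-Gal4 chimera driving GAL4-UAS reporter, 24 h dosing. Activity fitted upward against DMSO baseline.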

Sequence of Oxysterols receptor LXR-beta (Homo sapiens) (P55055 whole entry, looked up, the tested form may be a part): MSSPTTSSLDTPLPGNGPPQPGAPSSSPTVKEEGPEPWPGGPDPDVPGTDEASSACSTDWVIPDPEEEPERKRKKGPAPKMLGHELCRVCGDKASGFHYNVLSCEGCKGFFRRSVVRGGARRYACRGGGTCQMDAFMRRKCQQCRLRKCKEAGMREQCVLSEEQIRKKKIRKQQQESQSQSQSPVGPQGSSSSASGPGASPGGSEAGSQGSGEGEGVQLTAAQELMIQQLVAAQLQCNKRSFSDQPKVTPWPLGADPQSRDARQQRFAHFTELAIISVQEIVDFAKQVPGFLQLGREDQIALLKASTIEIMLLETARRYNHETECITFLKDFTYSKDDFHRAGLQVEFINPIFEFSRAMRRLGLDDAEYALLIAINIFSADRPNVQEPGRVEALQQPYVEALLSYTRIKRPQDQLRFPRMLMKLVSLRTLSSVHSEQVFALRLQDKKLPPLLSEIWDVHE

Question: `O=C1C(c2[nH]c3ccc(S(=O)(=O)O)cc3c2O)=Nc2ccc(S(=O)(=O)O)cc21` was tested. Which outcome did it give?
Answer: inactive

Question: Which outcome does the source give for `COc1cc2ncnc(Nc3cccc(Cl)c3)c2cc1OC` here?
Answer: inactive

Question: With `O=Cc1ccc(Cl)c([N+](=O)[O-])c1` as the compound, how does the outcome read?
Answer: inactive

Question: For `NCCCCCCN`, which outcome is on record?
Answer: inactive

Question: For `OC[C@H]1O[C@H](O[C@]2(CCl)O[C@H](CCl)[C@@H](O)[C@@H]2O)[C@H](O)[C@@H](O)[C@H]1Cl`, which outcome is on record?
Answer: inactive

Question: How did the outcome turn out when `CCCCCC=CCC(=O)OC` was run?
Answer: inactive

Question: Which outcome does the source give for `CNCCCC12CCC(c3ccccc31)c1ccccc12` here?
Answer: inactive

Question: For `CN1[C@@H]2CC(OC(=O)[C@H](CO)c3ccccc3)C[C@H]1[C@@H]1O[C@@H]12` (stereo partly drawn), which outcome is on record?
Answer: inactive

Question: With `CCCCCCCCC=O` as the compound, how does the outcome read?
Answer: inactive

Question: For `CCCCNC(=O)NS(=O)(=O)c1ccc(N)cc1`, which outcome is on record?
Answer: inactive

Question: `CC(C)(C#N)c1cc(Cn2cncn2)cc(C(C)(C)C#N)c1` was tested. Which outcome did it give?
Answer: inactive

Question: `O=C(O)CN(CCN(CC(=O)O)CC(=O)O)CCN(CC(=O)O)CC(=O)O` was tested. Which outcome did it give?
Answer: inactive

Question: With `CCCOCC(C)O` (stereo not drawn) as the compound, how does the outcome read?
Answer: inactive

Question: Which outcome does the source give for `CC(C)OP(=O)(CP(=O)(OC(C)C)OC(C)C)OC(C)C` here?
Answer: inactive

Question: How did the outcome turn out when `NC(N)=NC(=O)c1nc(Cl)c(N)nc1N` was run?
Answer: inactive

Question: For `C=CC(=O)OCCn1c(=O)n(CCOC(=O)C=C)c(=O)n(CCOC(=O)C=C)c1=O`, which outcome is on record?
Answer: inactive

Question: Which outcome does the source give for `CC(C#N)(CCC(=O)O)N=NC(C)(C#N)CCC(=O)O` (stereo not drawn) here?
Answer: inactive

Question: Which outcome does the source give for `CC(C)C(C)(C)C(C)(C)C(C)(C)S` here?
Answer: inactive

Question: How did the outcome turn out when `C[C@]12CC[C@H]3[C@@H](CCC4=CC(=O)CC[C@@]43C)[C@@H]1CC[C@@H]2C(=O)CO` was run?
Answer: inactive

biological target: Hepatocyte nuclear factor 4-alpha (Homo sapiens) (UniProt P41235); assay: ATG_HNF4a_TRANS: Attagene TRANS-FACTORIAL HepG2 Assay for human Hepatocyte Nuclear Factor 4 alpha (HNF4a) (AID 2282982); conditions: HepG2 HNF4a transactivation reporter, mRNA readout
How it was run: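 Transient MRTU transfection of HepG2, 24 h dosing. Readout: reporter mRNA via RT-PCR + capillary electrophoresis, fluorescence; activity fit upward relative to DMSO control.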

Sequence of Hepatocyte nuclear factor 4-alpha (Homo sapiens) (P41235 whole entry, looked up): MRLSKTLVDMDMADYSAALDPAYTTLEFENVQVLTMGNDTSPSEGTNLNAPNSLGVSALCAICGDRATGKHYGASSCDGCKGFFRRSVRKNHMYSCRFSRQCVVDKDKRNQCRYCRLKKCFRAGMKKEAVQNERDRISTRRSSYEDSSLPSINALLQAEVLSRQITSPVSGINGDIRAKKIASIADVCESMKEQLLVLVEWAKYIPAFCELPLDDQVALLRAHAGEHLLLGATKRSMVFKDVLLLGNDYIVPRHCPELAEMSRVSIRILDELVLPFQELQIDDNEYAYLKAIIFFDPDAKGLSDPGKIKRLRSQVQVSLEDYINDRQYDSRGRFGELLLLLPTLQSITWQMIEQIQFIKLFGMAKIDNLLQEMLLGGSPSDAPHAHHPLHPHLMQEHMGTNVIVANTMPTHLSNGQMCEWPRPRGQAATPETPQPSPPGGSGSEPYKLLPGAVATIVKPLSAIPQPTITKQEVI

Question: For `COc1cc2ncnc(Nc3cccc(Cl)c3)c2cc1OC`, which outcome is on record?
Answer: inactive

Question: For `O=Cc1ccc(Cl)c([N+](=O)[O-])c1`, which outcome is on record?
Answer: inactive

Question: Which outcome does the source give for `CC(=O)[C@H]1CC[C@H]2[C@@H]3CC=C4C[C@@H](O)CC[C@]4(C)[C@H]3CC[C@]12C` here?
Answer: inactive

Question: With `O=S(=O)(O)c1ccc(O)c2ncccc12` as the compound, how does the outcome read?
Answer: inactive

Question: `NCCCCCCN` was tested. Which outcome did it give?
Answer: inactive

Question: How did the outcome turn out when `CCCCCC=CCC(=O)OC` was run?
Answer: inactive

Question: Which outcome does the source give for `CNCCCC12CCC(c3ccccc31)c1ccccc12` here?
Answer: inactive

Question: For `CCCCCCCCC=O`, which outcome is on record?
Answer: inactive

Question: Which outcome does the source give for `CCCCNC(=O)NS(=O)(=O)c1ccc(N)cc1` here?
Answer: inactive

Question: `O=C(O)c1ccc(C(=O)O)cc1` was tested. Which outcome did it give?
Answer: inactive

Question: How did the outcome turn out when `CC(C)(C#N)c1cc(Cn2cncn2)cc(C(C)(C)C#N)c1` was run?
Answer: inactive

Question: How did the outcome turn out when `CC1(C)C(=O)N(Br)C(=O)N1Cl` was run?
Answer: inactive

Question: How did the outcome turn out when `O=C(O)CN(CCN(CC(=O)O)CC(=O)O)CCN(CC(=O)O)CC(=O)O` was run?
Answer: inactive

Question: Which outcome does the source give for `CCN(CC)c1ccc(C(=C2C=CC(=[N+](CC)CC)C=C2)c2ccc(S(=O)(=O)O)cc2S(=O)(=O)[O-])cc1` here?
Answer: inactive

Question: How did the outcome turn out when `OCCOCCOCCOCCO` was run?
Answer: inactive

Question: Which outcome does the source give for `N#Cc1ccccc1` here?
Answer: inactive

Question: For `CCCOCC(C)O` (stereo not drawn), which outcome is on record?
Answer: inactive

Question: `C=CC(=O)OCCn1c(=O)n(CCOC(=O)C=C)c(=O)n(CCOC(=O)C=C)c1=O` was tested. Which outcome did it give?
Answer: inactive

Question: Which outcome does the source give for `CC[C@]12CCCN3CCc4c(n(c5ccccc45)[C@@](O)(C(=O)OC)C1)[C@@H]32` here?
Answer: inactive

Question: For `CC(C)C(C)(C)C(C)(C)C(C)(C)S`, which outcome is on record?
Answer: inactive

Question: `O=c1oc(=O)c2cc3c(=O)oc(=O)c3cc12` was tested. Which outcome did it give?
Answer: inactive
